Reference: the supplement of paper PMC6555819

test system: PPARg:RXRa IVT, anti-PPARg (NR concentration 270 nM, RXRa partner concentration 90 nM); assay: PBM binding z-score (relative to random genomic background probes); higher = stronger binding; sequences stand for … in GC…GCGATTGACAGCGTAGAATGAAGG
How it was run: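 Ligand-free nuclear receptor dimers were applied to custom Agilent 4×180K protein-binding microarrays whose double-stranded probes carried direct-repeat seeds, single-nucleotide variants, half-site ablations and random human genomic background sequences in 34-nt variable regions. Incubation lasted 1 h. Binding z-scores were computed against the random background probes from regression-normalized fluorescence.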

Sequence | PBM binding z-score
CATACAGGGTCAGCAAGGCCAGAGTAGGGACGGC | 2.54
CCTACTGGGCCAAAAAAGTCATTGATGCCGATAA | 2.23
CCAGACAGGTGGAAGGTAACTCAGTCTGGTACGC | -0.196
GCTAGTTGGTCAGTAAAGGGTCACACACCGGTCG | 2.2
TCTTGTAGCTCAAGCAGGTTAAGAAAGCCTGAGT | -0.0591
ACTAGCAGGCCAAGGGTCACTAAAGATTAGTCCG | 3.86
CCGACTGGGGCCAGGTTACCATAACGCACAGCCA | -0.22
ATATGTAGGTTATCGGGTCATTCAATTTGCGCAT | 7.56
CCTTTCGGGTCACTCCAGGTTATAGCATCGGAGT | 3.53
ACAGACAGGTGAGTGAAGGTAACTCCGCTGGACG | 0.681
TGTCAAAGTTCAACGGTAACGTAAGTATCCACAC | 4.34
ATCTGTAGGTTAAGGGTCATTCAGGTTGGTTCGC | 5.75
GGAAGGAGGGCAAAGTTGATAGCATCTGTCGACG | 4.58
CGTCGAAGTTCAAGGTAACGTAACAGAAAGCAGC | 0.326
AGTCAAAGTTCATCCAGGTAACGTAAGATATGCT | 3.48
TAGCCTAGGTCATGGGCGAGTATACCACGCGAAC | 3.26
CCAGACAGGTGAGAAGGTAACTAAGCCTCGATTA | 0.601
CATACAGGGTCAGCTACGCCAGAGTAGGGACGGC | 2.35
CATACAGGGTCAGCGAGGCCAGAGTAGGGACGGC | 2.99
AATACAGGGTCATCGCAGGCCAGAGTACGCACAG | 4.33

Sequence | PBM binding z-score
TCATATAGGAAATACAGGTGAAAGTCGGCATCTA | 1.27
TTACCAAGGTGGGCTGAGGTCGTTGATCCAACTC | 0.386
CAAACTAGGTCACCGGAAGGTCAAACTCCGCATG | 8.83
TAGCCTAGGTCAGATCGGACCAGTATACGCTATA | 1.36
TCATATAGGTAAAAGGTGAAAGTCGGTGTGGTAA | 5.59
ACTATTCGTTGAGACGAGGGCAACCGATAGGTTG | 0.823
TCGAGTAGGTTACCAATGGGCCATTCAGCTTTCT | 2.59
TCGAGTAGGTTAGACGGGGCATTCAGCCAACATA | 0.996
AGAATGAGGTTACTAAGATCAGGGAATTGCGGTC | 3.37
CCGACTGAGGCAGAAAGGTTACCATACCATCCGG | -0.0549
GCAGACAGGTGAAACGCACGTAACTCAGGGTGGC | 0.58
CCGACTGGGGCAGAAAGGTTACCATACCATCCGG | 2.01
GCTCGGAGGAAAAGGTCAGAGCTTTGTCCGTAGA | 1.11
AGAATGAGGTAAAGATCAGGGAAACAGAATACAT | 1.73
CAGCCCAGGTCAGGGCCAGTATAGGAGGAACGTT | 1.26
CGAACTAGGTCAGAACAGGACAGTGGAGGATGAT | 7.18
CCTACTGGGCCATCAGGTCATTGATATCAACGTT | 4.72
GTTTACGGGTCAAAGGTTATAGCATGAATAGAAT | 6.3
TCAGACAGGTGAAGGTAACTCCGGTACGCAGTCG | 1.09
TAGCCTAGGTCATGGGCCAGTATGCCACGCGAAC | 3.62
